31 compounds from PubChem BioAssay AID1347420 (Sanford-Burnham Center for Chemical Genomics, 2020) can be followed below.

For orientation: inhibition means the change of the read-out against control, counted positive when it falls.

Out of some 1,300 compounds screened, about 980 (75%) were called active. Inconclusive results (about 4%) are left out. This is one part of the list.

For this experiment, the target named is Sulfhydryl oxidase 1 (Homo sapiens) (UniProt O00391). The experiment is described as follows: QSOX1 enzyme inhibitors, primary screen, biochemical, HyperBlu H2O2 luminescence, HTS (AID 1347420). Note: values above 100% were filed as inconclusive. The conditions noted are these: recombinant QSOX1, HyperBlu H2O2 luminescence; at 12.5 µM; hits give high values; active = any value above zero.
Sequence of Sulfhydryl oxidase 1 (Homo sapiens) (O00391 whole entry, looked up): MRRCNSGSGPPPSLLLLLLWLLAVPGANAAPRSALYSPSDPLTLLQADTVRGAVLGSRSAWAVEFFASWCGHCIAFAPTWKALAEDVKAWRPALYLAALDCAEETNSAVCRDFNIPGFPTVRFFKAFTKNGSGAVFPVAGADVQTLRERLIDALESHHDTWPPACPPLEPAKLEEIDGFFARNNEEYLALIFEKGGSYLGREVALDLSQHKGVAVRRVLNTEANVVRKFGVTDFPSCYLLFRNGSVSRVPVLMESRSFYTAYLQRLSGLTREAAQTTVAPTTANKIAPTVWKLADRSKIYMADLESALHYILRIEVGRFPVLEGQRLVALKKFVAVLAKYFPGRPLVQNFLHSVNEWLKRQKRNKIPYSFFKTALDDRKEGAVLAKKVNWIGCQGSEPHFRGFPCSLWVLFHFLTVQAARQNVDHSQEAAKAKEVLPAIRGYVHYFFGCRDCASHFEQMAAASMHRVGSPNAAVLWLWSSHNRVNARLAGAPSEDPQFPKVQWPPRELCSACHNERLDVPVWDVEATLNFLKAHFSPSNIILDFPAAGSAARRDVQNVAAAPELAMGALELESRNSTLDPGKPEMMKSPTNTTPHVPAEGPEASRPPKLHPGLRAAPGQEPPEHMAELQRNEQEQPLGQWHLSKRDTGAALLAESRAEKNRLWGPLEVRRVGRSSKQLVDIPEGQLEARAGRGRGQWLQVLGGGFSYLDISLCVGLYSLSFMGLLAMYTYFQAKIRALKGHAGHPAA
For the compound `C[C@H]1c2cccc(O)c2C(O)=C2C(=O)[C@]3(O)C(O)=C(C(N)=O)C(=O)[C@@H](N(C)C)[C@@H]3[C@@H](O)[C@@H]21`, the inhibition was 39.9% (active).
Then `Cc1cc2c(cc1Cl)N(C(=O)Nc1ccc(Oc3cccnc3C)nc1)CC2`, with 2.9% (active); and `CO/N=C(\C(=O)N[C@@H]1C(=O)N2C(C(=O)O)=C(CSc3nc(=O)c(O)nn3C)CSC12)c1csc(N)n1` (stereo partly specified), with 24.6% (active); and `Cn1c(=O)c2c(nc(/C=C/c3cccc(Cl)c3)n2C)n(C)c1=O`, with 8.5% (active).
Turning to `NC(=O)c1ccccc1`, the inhibition was -9.9% (inactive).
With `O=[N+]([O-])c1cccc2cn[nH]c12`, the inhibition was 16.8% (active).
Then `CCc1cccc2c3c([nH]c12)C(CC)(CC(=O)O)OCC3` (stereo unspecified), with -6% (inactive); and `Nc1nc(O)c2nc(Br)n(C3OC4COP(=O)(O)O[C@@H]4C3O)c2n1` (stereo partly specified), with 9.3% (active); and `O=c1c2ccccc2nc2n1CCc1c-2[nH]c2ccccc12`, with 5.7% (active).
Then `C=CCc1cccc(/C=N/NC(=O)CN2CCN(Cc3ccccc3)CC2)c1O`, with 1.7% (active); and `C[C@]12CCC(=O)C=C1CC[C@@H]1[C@@H]2[C@@H](O)C[C@@]2(C)[C@H]1CC[C@]2(O)C(=O)CO`, with 9% (active); and `CC[C@@H](C)[C@H]1O[C@]2(CC[C@@H]1C)C[C@@H]1C[C@@H](C/C=C(\C)[C@@H](O[C@H]3C[C@H](OC)[C@@H](O[C@H]4C[C@H](OC)[C@@H](O)[C@H](C)O4)[C@H](C)O3)[C@@H](C)/C=C/C=C3\CO[C@@H]4[C@H](O)C(C)=C[C@@H](C(=O)O1)[C@]34O)O2`, with 10.8% (active).
Take `CCCC1O[C@@H]2C[C@H]3[C@@H]4CCC5=CC(=O)C=C[C@]5(C)[C@H]4[C@@H](O)C[C@]3(C)[C@]2(C(=O)CO)O1` (stereo partly specified): the inhibition is 4.1% (active).
Then `COC(=O)[C@H]1[C@H]2C[C@@H]3c4[nH]c5cc(OC)ccc5c4CCN3C[C@H]2C[C@@H](OC(=O)c2cc(OC)c(OC)c(OC)c2)[C@@H]1OC`, with 33% (active); and `CN1CCc2cc(O)c(O)cc2C(c2ccccc2)C1` (stereo unspecified), with 67.4% (active).
Turning to `CCCCOC(=O)NS(=O)(=O)c1sc(CC(C)C)cc1-c1ccc(Cn2c(CC)nc3c(C)cc(C)nc32)cc1`, the inhibition is 15.1% (active).
With `C[N+](C)(C)CCOP(=O)(O)OP(=O)([O-])OC[C@H]1O[C@@H](n2ccc(N)nc2=O)C(O)[C@H]1O` (stereo partly specified) the figure was 20.6% (active); with `Cc1cn[nH]c1`, -6.5% (inactive); with `COc1ccccc1N1CCN(CC(O)COc2cccc3ccccc23)CC1` (stereo unspecified), 11.9% (active).
Then `CC(C)C[C@H](NC(=O)[C@H](O)[C@H](N)Cc1ccccc1)C(=O)O`, with -3.8% (inactive); and `O=c1onc2n1-c1cc(Br)ccc1OC2`, with 5.7% (active).
As for `CC1CCN(CC[C@H]2CCCN2S(=O)(=O)c2cccc(O)c2)CC1`, the inhibition was 2.8% (active).
Then `Cn1cnc([N+](=O)[O-])c1Sc1ncnc2nc[nH]c12`, with 19.5% (active); and `C[C@](N)(Cc1ccc(O)cc1)C(=O)O`, with 2.9% (active).
On to `CCCC[C@@]1(C2CCCC2)Cc2cc(OCC(=O)O)c(Cl)c(Cl)c2C1=O`, for which the inhibition is 25.1% (active).
Then `CC(C)(C)c1onc(OCP(=O)(O)O)c1CC(N)C(=O)O` (stereo unspecified), with 24.4% (active); and `O=c1[nH]c2cc(Cl)ccc2c(O)c1-c1ccc(Oc2ccccc2)cc1`, with 8.7% (active); and `O=c1onc2cnc3ccccc3n12`, with 6.8% (active).
Then `NCCCCCC(=O)O`, with 40% (active); and `NNc1nncc2ccccc12`, with 92.6% (active); and `CCc1ccc(/C=C2/SC(=S)NC2=O)cc1`, with 69.4% (active).
